# According to article PMC11102866, “Nucleosome-bound NR5A2 structure reveals pioneer factor mechanism by DNA minor groove anchor competition”:
# Tests used:
# [1] = target: NR5A2 wild type;histone octamer (Homo sapiens;, UniProt O00482;C0HKE1;Q6ZWY9;P84244;P62806 1-541;2-130;2-126;2-136;2-103, |); test: SeEN-seq (EMSA of nucleosome library followed by sequencing); 0.8 uM human NR5A2; 20 mM Tris-HCl pH 7.5, 120 mM NaCl, 1 mM MgCl2, 10 uM ZnCl2, 1 mM DTT, 100 ug/ml BSA, room temperature, 30 min; 0.1 uM nucleosome library; high values mean tight binding
# [2] = target: mouse Nr5a2 wild type;histone octamer (Mus musculus;, UniProt P45448;C0HKE1;Q6ZWY9;P84244;P62806 1-560;2-130;2-126;2-136;2-103, |); test: SeEN-seq (EMSA of nucleosome library followed by sequencing); 1.2 uM mouse Nr5a2; 20 mM Tris-HCl pH 7.5, 120 mM NaCl, 1 mM MgCl2, 10 uM ZnCl2, 1 mM DTT, 100 ug/ml BSA, room temperature, 30 min; 0.1 uM nucleosome library; high values mean tight binding
Binder,binding signal [1],binding signal [2]
"60 (nucleosome, reconstituted with mouse histones H2A, H2B, H3.3 and H4) DNA 1: ATCCTGGAGAATCCCGGTGCCGAGGCCGCTCAATTGGTCGTAGACAGCTCTAGCACCGCTTATCAAGGCCAACGCGCTGTCCCCCGCGTTTTAACCGCCAAGGGGATTACTCCCTAGTCTCCAGGCACGTGTCAGATATATACATCCTGTGAT DNA 2: ATCACAGGATGTATATATCTGACACGTGCCTGGAGACTAGGGAGTAATCCCCTTGGCGGTTAAAACGCGGGGGACAGCGCGTTGGCCTTGATAAGCGGTGCTAGAGCTGTCTACGACCAATTGAGCGGCCTCGGCACCGGGATTCTCCAGGAT","0.819 log2 enrichment (bound/unbound, relative to Widom 601)","0.573 log2 enrichment (bound/unbound, relative to Widom 601)"
"66 (nucleosome, reconstituted with mouse histones H2A, H2B, H3.3 and H4) DNA 1: ATCCTGGAGAATCCCGGTGCCGAGGCCGCTCAATTGGTCGTAGACAGCTCTAGCACCGCTTAAACGCATCAAGGCCATGTCCCCCGCGTTTTAACCGCCAAGGGGATTACTCCCTAGTCTCCAGGCACGTGTCAGATATATACATCCTGTGAT DNA 2: ATCACAGGATGTATATATCTGACACGTGCCTGGAGACTAGGGAGTAATCCCCTTGGCGGTTAAAACGCGGGGGACATGGCCTTGATGCGTTTAAGCGGTGCTAGAGCTGTCTACGACCAATTGAGCGGCCTCGGCACCGGGATTCTCCAGGAT","1.05 log2 enrichment (bound/unbound, relative to Widom 601)","1.15 log2 enrichment (bound/unbound, relative to Widom 601)"
"61 (nucleosome, reconstituted with mouse histones H2A, H2B, H3.3 and H4) DNA 1: ATCCTGGAGAATCCCGGTGCCGAGGCCGCTCAATTGGTCGTAGACAGCTCTAGCACCGCTTAATCAAGGCCACGCGCTGTCCCCCGCGTTTTAACCGCCAAGGGGATTACTCCCTAGTCTCCAGGCACGTGTCAGATATATACATCCTGTGAT DNA 2: ATCACAGGATGTATATATCTGACACGTGCCTGGAGACTAGGGAGTAATCCCCTTGGCGGTTAAAACGCGGGGGACAGCGCGTGGCCTTGATTAAGCGGTGCTAGAGCTGTCTACGACCAATTGAGCGGCCTCGGCACCGGGATTCTCCAGGAT","0.699 log2 enrichment (bound/unbound, relative to Widom 601)","0.779 log2 enrichment (bound/unbound, relative to Widom 601)"
"8 (nucleosome, reconstituted with mouse histones H2A, H2B, H3.3 and H4) DNA 1: ATCCTGGAGATCAAGGCCACCGAGGCCGCTCAATTGGTCGTAGACAGCTCTAGCACCGCTTAAACGCACGTACGCGCTGTCCCCCGCGTTTTAACCGCCAAGGGGATTACTCCCTAGTCTCCAGGCACGTGTCAGATATATACATCCTGTGAT DNA 2: ATCACAGGATGTATATATCTGACACGTGCCTGGAGACTAGGGAGTAATCCCCTTGGCGGTTAAAACGCGGGGGACAGCGCGTACGTGCGTTTAAGCGGTGCTAGAGCTGTCTACGACCAATTGAGCGGCCTCGGTGGCCTTGATCTCCAGGAT","2.08 log2 enrichment (bound/unbound, relative to Widom 601)","1.69 log2 enrichment (bound/unbound, relative to Widom 601)"
"62 (nucleosome, reconstituted with mouse histones H2A, H2B, H3.3 and H4) DNA 1: ATCCTGGAGAATCCCGGTGCCGAGGCCGCTCAATTGGTCGTAGACAGCTCTAGCACCGCTTAAATCAAGGCCAGCGCTGTCCCCCGCGTTTTAACCGCCAAGGGGATTACTCCCTAGTCTCCAGGCACGTGTCAGATATATACATCCTGTGAT DNA 2: ATCACAGGATGTATATATCTGACACGTGCCTGGAGACTAGGGAGTAATCCCCTTGGCGGTTAAAACGCGGGGGACAGCGCTGGCCTTGATTTAAGCGGTGCTAGAGCTGTCTACGACCAATTGAGCGGCCTCGGCACCGGGATTCTCCAGGAT","1.24 log2 enrichment (bound/unbound, relative to Widom 601)","1.27 log2 enrichment (bound/unbound, relative to Widom 601)"
"63 (nucleosome, reconstituted with mouse histones H2A, H2B, H3.3 and H4) DNA 1: ATCCTGGAGAATCCCGGTGCCGAGGCCGCTCAATTGGTCGTAGACAGCTCTAGCACCGCTTAAACTCAAGGCCACGCTGTCCCCCGCGTTTTAACCGCCAAGGGGATTACTCCCTAGTCTCCAGGCACGTGTCAGATATATACATCCTGTGAT DNA 2: ATCACAGGATGTATATATCTGACACGTGCCTGGAGACTAGGGAGTAATCCCCTTGGCGGTTAAAACGCGGGGGACAGCGTGGCCTTGAGTTTAAGCGGTGCTAGAGCTGTCTACGACCAATTGAGCGGCCTCGGCACCGGGATTCTCCAGGAT","1.09 log2 enrichment (bound/unbound, relative to Widom 601)","1.1 log2 enrichment (bound/unbound, relative to Widom 601)"
"64 (nucleosome, reconstituted with mouse histones H2A, H2B, H3.3 and H4) DNA 1: ATCCTGGAGAATCCCGGTGCCGAGGCCGCTCAATTGGTCGTAGACAGCTCTAGCACCGCTTAAACGTCAAGGCCAGCTGTCCCCCGCGTTTTAACCGCCAAGGGGATTACTCCCTAGTCTCCAGGCACGTGTCAGATATATACATCCTGTGAT DNA 2: ATCACAGGATGTATATATCTGACACGTGCCTGGAGACTAGGGAGTAATCCCCTTGGCGGTTAAAACGCGGGGGACAGCTGGCCTTGACGTTTAAGCGGTGCTAGAGCTGTCTACGACCAATTGAGCGGCCTCGGCACCGGGATTCTCCAGGAT","0.83 log2 enrichment (bound/unbound, relative to Widom 601)","0.992 log2 enrichment (bound/unbound, relative to Widom 601)"
"65 (nucleosome, reconstituted with mouse histones H2A, H2B, H3.3 and H4) DNA 1: ATCCTGGAGAATCCCGGTGCCGAGGCCGCTCAATTGGTCGTAGACAGCTCTAGCACCGCTTAAACGCTCAAGGCCACTGTCCCCCGCGTTTTAACCGCCAAGGGGATTACTCCCTAGTCTCCAGGCACGTGTCAGATATATACATCCTGTGAT DNA 2: ATCACAGGATGTATATATCTGACACGTGCCTGGAGACTAGGGAGTAATCCCCTTGGCGGTTAAAACGCGGGGGACAGTGGCCTTGAGCGTTTAAGCGGTGCTAGAGCTGTCTACGACCAATTGAGCGGCCTCGGCACCGGGATTCTCCAGGAT","0.891 log2 enrichment (bound/unbound, relative to Widom 601)","1.14 log2 enrichment (bound/unbound, relative to Widom 601)"
